Assay outcomes as filed in PubChem BioAssay.
ALOX12 inh: inhibitors of human 12S-lipoxygenase ALOX12; Potency, µM (titrated, usually from 108 µM), hits mostly inhibitors; P18054; 1.1% of 580,000 active; purified 12hLO, xylenol orange hydroperoxide absorbance
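Purified human 12hLO at 150 nM in 25 mM Hepes, 0.01% Triton X-100, pH 7.0, preincubated 15 min at room temperature with compound. Reaction started with 40 uM arachidonic acid, 30 min at room temperature. Hydroperoxide measured by Fe-xylenol orange, 573/405 nm absorbance ratio.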
LDHA inh: LDHA (human) enzyme inhibition; P00338; purified LDHA, NADH/diaphorase-resazurin fluorescence; stronger effect = lower value; 0.15% of 480,000 active; activity change, % (values are at about 110 or 230 µM); in the data active means activity change below about -30%; inconclusive means mostly about -25% to -30%
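Human LDH5 (2 nM) was incubated with 0.06 mM NADH and 0.2 mM pyruvate for 5 min at room temperature in Tris pH 7.4. Remaining NADH was coupled through diaphorase/resazurin, and resorufin fluorescence was read at 0 and 20 min.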
Nrf2 ARE act: activates Nrf2 signaling | AREc32 ARE-luciferase reporter (MCF7-derived line), luminescence, 24 h | Potency, µM (highest dose often 46.1 µM), most hits filed as activators | 0.31% of 410,000 active | AID 624171; further: nearly all actives have a fitted effect of over 65% in size
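AREc32_Fluc, 1000 cells/well, OPTI-MEM + 5% FBS, o/n 37 deg C 5% CO2; 23 nL cpd by pin tool, 24 hr; Steady-Glo 30 min RT, luminescence.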
Nrf2 block: inhibitors of Nrf2 signaling; A549 ARE-Fluc reporter, luciferase luminescence, 18-24 h; Potency, µM (doses to about 46 µM), most hits filed as inhibitors; 2.1% of 360,000 active; AID 504444; further: nearly all actives have a fitted effect of over 60% in size
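Nrf2 function is reported as luminescence of an ARE-controlled luciferase in A549 cells. Compounds were tested at several concentrations, and a CellTiter-Fluor read on the same wells flagged cytotoxicity.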
A549 tox: kills or reduces viability of A549 cells in Nrf2 counter-screen | A549 ARE-Fluc cells, CellTiter-Fluor viability, 18-24 h | 0.16% of 390,000 active | Potency, µM (highest dose often 46 µM), hits mostly inhibitors
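A549 ARE-Fluc cells in 5% FBS OPTI-MEM, 5000 cells/well, rested 2 h then exposed to compounds in concentration-response for 18-24 h at 37 °C. Viability by CellTiter-Fluor fluorescence (Ex 405/Em 525) after 30 min; luciferase luminescence (BugLite, 15 min, RT) read afterwards.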
ERG-DNA inh: ERG Ets/DNA interaction inhibition. 0.028% of 370,000 active. AID 624246. Potency, µM (highest dose often 76.9 µM), hits mostly inhibitors. fluorescence polarization, His-ERG Ets domain / labelled DNA; active means well fitted inhibition curve with a large enough effect in the polarisation, with a control signal flat; inconclusive means small, poorly fitted or top-dose-only effect, or effect the other way, or a change in a side signal; inactive means no such curve, though single readings can be large or run the other way; the % refers to the polarisation;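 further: polarization taken with two DNA probes labelled with fluorescein and Texas red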
Target sequence (P11308 whole entry, looked up, the tested form may be a part): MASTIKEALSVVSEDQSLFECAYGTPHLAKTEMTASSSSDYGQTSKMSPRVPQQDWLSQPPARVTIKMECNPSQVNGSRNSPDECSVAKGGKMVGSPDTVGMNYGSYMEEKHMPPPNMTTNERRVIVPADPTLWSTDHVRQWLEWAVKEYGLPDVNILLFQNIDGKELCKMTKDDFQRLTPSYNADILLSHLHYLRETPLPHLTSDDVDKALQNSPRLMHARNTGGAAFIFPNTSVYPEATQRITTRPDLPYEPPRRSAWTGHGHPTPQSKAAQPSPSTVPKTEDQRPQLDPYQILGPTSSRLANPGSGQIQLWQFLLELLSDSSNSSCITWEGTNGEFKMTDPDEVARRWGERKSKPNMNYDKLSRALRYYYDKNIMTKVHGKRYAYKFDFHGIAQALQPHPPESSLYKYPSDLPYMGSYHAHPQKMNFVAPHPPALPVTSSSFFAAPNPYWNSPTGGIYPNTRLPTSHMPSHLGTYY
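His-tagged ERG Ets domain (1 uM in the protein solution; 300mM KCl, 50mM Tris-HCl, 1mM EDTA, 1mM DTT, pH 7.5) received compound, then a probe mix of 5 nM fluorescein-DNA and 100nM Texas-615-DNA. Fluorescence polarization was read for both dyes.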
Numbers stand for hits; 0 = inactive; ? = inconclusive; - = no result given; ! = a repeat was not active; [ ] = another dose, or the depositor's remark. A selection: hits, their analogues and other compounds. The true share with any hit is near 2.7%. Unless noted, the call rests on the fitted dose curve; in most records, active means well fitted curve in the direction sought with a large enough effect; inconclusive means small, poorly fitted or top-dose-only effect, or another doubt; inactive means no such curve, though single readings can be large; an effect the other way counts as inactive or inconclusive.

SMILES	ALOX12 inh	LDHA inh	Nrf2 ARE act	Nrf2 block	A549 tox	ERG-DNA inh
CCOc1ccc(NC(=O)CCCn2c(=O)c3cccn3c3ccccc32)cc1	0	-31.2	-	-	-	-
COc1ccc(CCNC(=S)NCCc2c[nH]c3ccccc23)cc1	45µM	0	0	0	0	0
Cc1ccc(C(=O)Nc2ccc3oc(-c4ccccc4C)nc3c2)cc1	?	0	0	6.51µM	0	0
O=C(CSc1cn(CCNC(=O)c2ccc3ccccc3c2)c2ccccc12)NCc1ccco1	0	0	0	23.1µM	0	0
O=C(Nc1ccc([C@@H](O)[C@H]2COCC(=O)N2CCCc2ccccc2)cc1)C1CCC1	0	-	-	-	-	-
CC(C)N(C)C1CCN(c2nc(-c3ccncc3)nc3ccccc23)CC1	0	0	-	-	-	-
Cc1ccc(NC(=O)Nc2cccnc2)cc1NC(=O)Nc1cccnc1	0	0	0	18µM	0	0
CC(C)OC(=O)n1c(=S)oc2ccccc21	0	0	0	0	0	-
COc1ccc2nc(SCC(=O)Nc3c(C)cccc3C)[nH]c2c1	0	0	0	0	0	0
Cn1c(=O)c2c(ncn2CC(=O)Nc2ccccc2Cl)n(C)c1=O	0	0	-	-	-	-
CC1CCC(COC(=O)C[N+]2(C)CCCCC2)C(C)C1 (stereo not given)	22µM	0	-	-	-	-
O=C(c1ccc(Cl)cc1)C(CN1CCCCCC1)c1ccccc1 (stereo not given)	0	0	-	-	-	-
Cc1ccc(CNC(=O)c2ccc(CSCc3cccc(C)c3)o2)cc1	?	0	0	-	0	0
Cc1ccc(CNC(=O)c2cc(-c3ccc(C)o3)nc3ccccc23)cc1	3.2µM	0	-	-	-	-
COc1ccc(-c2nc(SCC(=O)Nc3ccc4c(c3)OCO4)c(-c3ccc(F)cc3)[nH]2)cc1OC	0	0	0	?	0	0
O=C(Nc1ccc(F)c(Cl)c1)c1cnc(N2CCCCC2)c2ccccc12	0	0	-	-	-	-
CC1(C)CC(=O)C2=C(C1)c1c(ccc3ccccc13)NC2c1cc([N+](=O)[O-])cc([N+](=O)[O-])c1O (stereo not given)	39.8µM	0	0	0	?	0
COC(=O)c1c(NC(=O)c2c(OC)cccc2OC)sc2c1C(C(=O)OC)CC2 (stereo not given)	?	0	0	13µM	?	0
Cc1cc(C)cc(-n2ccn(CC(=O)c3ccc(F)cc3)c(=O)c2=O)c1	?	0	0	?	0	0
Cc1ccc(-c2csc3nnc(SCC(=O)Nc4nsc(-c5ccccc5)n4)n23)cc1	0	0	0	21µM	0[1.84 µM]	0
CCCOc1c(Br)cc(/C=C(/C#N)C(=O)OCC)cc1OC	?	0	-	-	-	-
COc1cc(OC)c(NC(=O)Nc2ccc3c(c2)N(C)C(=O)c2ccccc2S3)cc1Cl	0	0	0	20.6µM	0	0
Brc1ccc(-c2nnc(-c3cccnc3)o2)cc1	0	0	0	?	0	0
CCCCCCCCCCCCS(=O)CC(Cl)CO (stereo not given)	0	0	-	-	-	-
O=[N+]([O-])c1cc(C(F)(F)F)ccc1NCCCCNS(=O)(=O)c1ccc(Cl)cc1	?	0	0	?	?	0
SMILES	ALOX12 inh	LDHA inh	Nrf2 ARE act	Nrf2 block	A549 tox	ERG-DNA inh
CC(c1ccccc1)n1c(SCC(=O)N2CC(=O)Nc3ccccc32)nc2ccccc2c1=O (stereo not given)	0	0	0[9.22 µM]	16µM	0	0
C[C@@H](NC(=O)Nc1ccc(Cl)cc1)c1onc(-c2ccc(F)cc2)c1C(=O)O	0	-	-	-	-	-
COc1ccc(NS(=O)(=O)c2ccc(N3CCOCC3)c(NC(=O)c3ccc(F)cc3)c2)cc1	0	0	0	9.2µM	0	0
COc1ccccc1NC(=O)C(Cc1ccc(Cl)cc1)c1nn[nH]n1 (stereo not given)	0	0	0	0	0	0
COc1ccc(C(=O)NCc2ccc(-c3csc(C)n3)s2)cc1F	0	0	-	-	-	-
c1csc(-c2nc(-c3ccc4c(c3)OCCCO4)cs2)c1	?	0	-	-	-	-
COc1ccc(-c2nc3cc(NC(=O)c4ccccc4)ccc3o2)cc1	0	-38.8	-	-	-	-
CCc1cccc(C)c1NC(=O)CSc1nnc(-c2cc3cc(Br)ccc3o2)n1CC	0	0	0	16.4µM	?	0
CC(C)COc1ccc(C(=O)Nc2cc(S(=O)(=O)N3CCOCC3)ccc2N2CCCC2)cc1	0	0	0	0	0	0
COC(=O)C(C)Oc1ccc2c(=O)c(-c3ccc(Cl)cc3)coc2c1 (stereo not given)	0	0	-	-	-	-
c1ccc(-c2ccccc2OCCOCCN2CCOCC2)cc1	?	-45.0	0	0	0	0
CC(C)Nc1ncnc2ccc(Br)cc12	0	0	0	10.3µM	0	0
Cc1ccc(C(=O)Nc2ccc(-c3cn4cccnc4n3)cc2)cc1C	0	0	0	23µM	0	0
CC(C)c1noc(C2CCCN(C(=O)C3(c4ccccc4)CC3)CCC(=O)NCC2)n1 (stereo not given)	0	-	-	-	-	-
CCOc1ccc2nc(NC(=S)N(C)C)sc2c1	45µM	0	0	0	0	0
Cn1c(COc2cccc3cccnc23)nnc1SCC(=O)O	7.94µM!	0	0	0	0	0
COc1ccccc1/C=C/C1=NC(=C\C=C/c2ccccc2)/C(=O)O1	45µM	0	0	0	0	0
CCCOc1ccccc1C1NC(=O)NC(C)=C1C(=O)OCCOC (stereo not given)	0	0	0	0	0	0
CN(C)CCNC(=O)c1ccc(-n2c(-c3ccccc3)cc3c2CCCC3)cc1	?	0	11.2µM	23.1µM	0	0
O=C(COC(=O)c1cc([N+](=O)[O-])ccc1NCCO)Nc1ccc2c(c1)OCO2	0	0	0	10µM	?	0
COc1ccc(C(C)NC(=O)Cn2c(C)cc3nc4n(c(=O)c32)CCCC4)cc1 (stereo not given)	50µM	-	-	-	-	-
Cc1cccc(N2CCN(C(=O)Cn3nc(Cc4cccnc4)c4ccccc4c3=O)CC2)c1C	0	0	0	16µM	0	0
COCC(C)n1c(SCc2ccc(OC)c(F)c2)nc2ccccc2c1=O (stereo not given)	0	0	0	23µM	0	0
O=C(c1ccccc1)[C@@H]1[C@@H](C(=O)c2ccco2)[C@@]2(C(=O)Nc3ccccc32)[C@H]2c3ccccc3C=CN12	14µM	0	-	-	-	-
COc1ccc(/C=N/OCC(=O)Nc2cccc(C(F)(F)F)c2)cc1	0	0	-	-	-	-
SMILES	ALOX12 inh	LDHA inh	Nrf2 ARE act	Nrf2 block	A549 tox	ERG-DNA inh
N#C/C(=C(/O)CCl)c1nc2c(s1)CCc1ccccc1-2	16µM	0	?	0	0	0
O=c1[nH][nH]cc1C=Nc1cc(Cl)ccc1O	0	0	12.6µM	?	0	0
CN(C)C(=O)c1ccc(NC(=O)CN2CCCC2c2ccc(Cl)cc2)cc1 (stereo not given)	?	0	-	-	-	-
Cc1cc(C)cc(C(=O)OCC(=O)Nc2cccc(S(=O)(=O)NC3=NCCCCC3)c2)c1	0	0	0	23.1µM	?	-
Oc1c(C(Nc2ccccn2)c2ccccn2)ccc2cccnc12 (stereo not given)	?	0	0	?	0	0
C#CCN(C[C@H]1[C@H](OC(=O)NCC2CCCCC2)[C@H](OC(=O)NCC2CCCCC2)C[C@H]2C(=O)N(c3ccccc3)C(=O)[C@@H]12)S(=O)(=O)c1ccc(C)cc1	44.7µM	0	0	-	-	-
